From PubChem BioAssay AID2314 (National Center for Advancing Translational Sciences (NCATS), 2010) come the findings set out here.

Molecules are shown by their SMILES. The campaign covered roughly 300,000 compounds. About 37,000 (12%) were called active. Shown is part of a subset that was picked to be rich in actives. Unmarked numbers belong to inactive results. Cut-off read from the data, not from the text of the source: active = max response mostly above about 13% (no sharp cut-off); inactive = mostly below about 14%.

A short description of this experiment: Cycloheximide Counterscreen for Small Molecule Inhibitors of Shiga Toxin. Note: read at 38.3 µM for the half of the compounds with a filed dose; 0% is about no effect. The note with it: cell reporter, cycloheximide protein synthesis inhibition counterscreen; active compounds read high.
Turning to `COc1ccc(N2CCN(C(=S)Nc3ccc(S(N)(=O)=O)cc3)CC2)cc1`, the max response was -1.06%. Take `CS(=O)(=O)c1ccccc1C(=O)Nc1ccc2sccc2c1`: the max response was 1.56%. For the compound `CN1CCN(S(=O)(=O)c2ccc(NC(=S)NC(=O)C3CC3)cc2)CC1`, the max response was 1.23%. On to `CC(=O)Nc1ccc(N2C(=O)C3C4C=CC(CC4)C3C2=O)cc1` (stereo unspecified), for which the max response was 3.43%. To `Cc1cccc(NS(=O)(=O)c2ccc(C(=O)NCC(C)(C)N3CCOCC3)cc2)c1C` belongs -1.4%. Next, `CC[C@H](C)[C@H](NC(=O)[C@H](Cc1cnc[nH]1)NC(=O)[C@@H](N)CCC(=O)O)C(=O)N1CCC[C@H]1C(=O)N[C@@H](C)C(=O)O`: -2.98%; `O=C(N/N=C/c1ccoc1)c1ccc(Cl)cc1Cl`: 28.2% (active). Next, `CCC(=O)c1ccc(OC(=O)/C=C/c2cc(OC)c(OC)c(OC)c2)cc1`: -6.8%; `COC(=O)C1CCN(CC(N)=O)CC1`: -5.67%; `CC(CN1CCC(n2nccc2NC(=O)C2CCCC2)CC1)c1ccccc1` (stereo unspecified): -1.46%. `Cc1ccc(-n2ncc3c2CC(C)(C)CC3NC(=O)Cc2c(C)noc2C)cc1` (stereo unspecified): the max response is 1.83%.

Regarding `FC(F)(F)c1cccc(N/N=C/c2ccccc2)c1`, the max response was 41.1% (active).

Consider `NS(=O)(=O)c1ccc(CCNC(=O)c2nc(CS(=O)(=O)c3ccc(Cl)cc3)no2)cc1`, for which the max response is -2.33%.

On to `Cc1nnc(SCc2cccc(Cl)c2)n(N)c1=O`, for which the max response was 8.39%. With `O=[N+]([O-])c1ccc2nc(-c3ccccn3)[nH]c2c1`, the max response is 51% (active). To `Cc1cc(C)c2c(Cn3ccnc3)cc(=O)oc2c1` belongs -3.34%. For the compound `CC(C)Cc1nnc(NC(=O)CN2C(=O)NC3(CCCCC3)C2=O)s1`, the max response was -1.99%. `COC(=O)C(C)Oc1ccc2c(c1)O/C(=C\c1cccc(Br)c1)C2=O` (stereo unspecified): the max response was 1.99%.

For `S=c1[nH]c(-c2cccs2)cn1-c1ccccc1`, the max response was 34.1% (active). To `O=CN1CCN(C(=O)c2ccc3c(c2)OCO3)CC1` belongs 16.1%. To `Cn1nc(C(F)(F)F)c(C(=O)Nc2cccc(C(F)(F)F)c2)c1SCc1ccc(Cl)cc1` belongs -3.55%. `COc1ccc(N/N=C2/CCCCC2=O)cc1`: the max response was 29.4%.

Regarding `COCCN1C(=O)N(c2ccc(Cl)cc2)C(=O)C1CC(=O)Nc1cc(OC)cc(OC)c1` (stereo unspecified), the max response is -0.589%. To `Cc1cc(C)n(-c2nnc(N3CCN(c4ccccc4)CC3)nn2)n1` belongs 22.1% (active); to `Cc1cc(C(=O)CSc2nc(N)cc(=O)[nH]2)c(C)n1Cc1ccco1`, -1.02%; to `C/C(=N\NC(=S)NC1CCCCC1)c1ccc(C)o1`, 26.6%. To `COc1ccc(C(=O)OCC(=O)NCCCc2ccccc2)cc1OC` belongs 0.591%. Next, `O=C(Nc1ccc2c(c1)OCCO2)c1ccc(Cl)c(S(=O)(=O)N2CCCCC2)c1`: 45.3% (active). On to `Cc1cccc(-n2c(=O)c3c(C)c(C)sc3n(CC(N)=O)c2=O)c1`, for which the max response was -0.167%. As for `Cc1cc(CNC(=O)c2cccc([N+](=O)[O-])c2)c2ccccc2n1`, the max response was 18.3%. Consider `Cc1nc2ccccc2n1CC(O)c1ccccc1` (stereo unspecified), for which the max response was -1.62%.

For `Nc1nc(-c2ccccc2)cc(-c2ccccc2)n1`, the max response was 21% (active).

In the case of `CN(C(=O)Nc1ccc(Cl)cc1)n1cnc2ccccc2c1=O`, the max response is 3.38%. On to `S=C(NCCc1ccccc1)Nc1ccccc1`, for which the max response was 52.7% (active).

As for `C=CCN(Cc1nc(-c2cc(OC)c3c(c2)OCO3)oc1C)C1CCS(=O)(=O)C1` (stereo unspecified), the max response was -2.18%.

Turning to `COc1ccccc1C(=O)NC(=S)Nc1ccccc1N1CCCCC1`, the max response is 18.9% (active). In the case of `CN(C(=O)CN1C(=O)/C(=C/c2ccc(Cl)cc2)SC1=S)C1CCS(=O)(=O)C1` (stereo unspecified), the max response is -10.5%. Next, `CC(C)OCCCNC(=O)c1ccc(C2SCC(=O)N2Cc2ccco2)cc1` (stereo unspecified): -3.14%. `CCc1nnc(NC(=O)C2CC(=O)N(c3ccc4c(c3)OCCO4)C2)s1` (stereo unspecified): the max response was 6.49%.

As for `Cn1nccc1C(=O)N1CCCC(C(=O)c2ccc(Oc3ccccc3)cc2)C1` (stereo unspecified), the max response is -1.23%. Next, `C/C(Cc1ccccc1)=N\NC(=O)CNC(=O)c1ccc2c(c1)OCCO2`: -2.54%.

In the case of `O=S(=O)(Nc1ccc2nc(-c3ccco3)[nH]c2c1)c1ccccc1`, the max response was 33.7% (active). Next, `O=Cc1c(NCCc2cccc(F)c2)c2ccccc2[nH]c1=O`: 0.988%. Next, `N#C/C(C(=S)Nc1ccccc1)=C1/NN=C(N2CCOCC2)N1c1ccccc1`: 0.28%; `C=CCNC(=S)NNC(=O)COc1c(Cl)cc(Cl)cc1Cl`: -3.49%.

Turning to `COc1ccc(CCN(C(=O)COc2ccccc2)c2nc(-c3ccccc3)cs2)cc1OC`, the max response was 5.03%. In the case of `COc1cc(OC)c(C(=O)NC2CCCCCC2)cc1OC`, the max response is -2.09%. As for `C/C(=N\Nc1cccc(C(=O)O)c1)c1ccc2c(c1)Nc1ccccc1S2`, the max response was 31.5% (active). For `CC(C)CN(Cc1c(O)ccc2c(=O)c(-c3ccccc3)coc12)CC(C)C`, the max response was 8.57%.

Take `COc1ccccc1CNC(=O)C1CCN(C(=O)[C@@H]2Cc3ccccc3CN2)CC1`: the max response was 2.06%. In the case of `CCCc1cc(=O)[nH]c(SCC(=O)N2C(C)CCCC2C)n1` (stereo unspecified), the max response was -2.36%. For the compound `COC(=O)CN1C(=O)[C@H]2[C@@H](/C=C/c3ccccc3)N3C(=O)CN(Cc4ccccc4)C(=O)[C@@]3(Cc3ccccc3)[C@H]2C1=O`, the max response is -3.52%. To `O=C(Nc1ccc(C2CC2(Cl)Cl)cc1)c1cccc([N+](=O)[O-])c1` (stereo unspecified) belongs 40.2% (active); to `O=C(O)c1ccccc1-c1ccccc1C(=O)NCCc1ccccc1`, 0.507%; to `COCCC(=O)N1CCC(Oc2ccc(C(=O)NCc3ccon3)cc2)CC1`, 2.55%.

With `O=C(Nc1ccc(Cl)cc1)c1ccsn1`, the max response is 50.1% (active).

For the compound `CCN(Cc1ccccc1)C(=O)CCS(=O)(=O)c1ccc2c(c1)oc(=O)n2C`, the max response is 0.913%. Take `O=C(NNC(=O)c1csc(-c2cccnc2)n1)Nc1ccc(Cl)cc1`: the max response was 1.7%. Next, `COc1cccc(NC(=O)c2nn(C34CC5CC(CC(C5)C3)C4)cc2[N+](=O)[O-])c1`: 13.1%. Take `COC(=O)c1cc(NC(=O)c2ccco2)ccc1N1CCOCC1`: the max response is -1.96%.

On to `O=S(=O)(c1cccc(Cn2nnc(-c3ccc(F)cc3)n2)c1)N1CCOCC1`, for which the max response was -2.1%. To `COc1ccc(C2Nc3ccccc3C(=O)N2c2ccc(Cl)cc2)cc1Cn1cc([N+](=O)[O-])cn1` (stereo unspecified) belongs 46.2% (active); to `Cc1ccc(S(=O)(=O)N(CCCN(C)C)Cc2ccc3c(c2)OCO3)cc1`, 1.74%. To `c1ccc(CSc2nnc(-c3ccco3)c(-c3ccco3)n2)cc1` belongs 5.66%; to `Cc1ccc(N(C(=O)CNC(=O)c2ccco2)C(C(=O)NC2CCCC2)c2ccncc2)cc1` (stereo unspecified), -1.23%.

On to `O=C(COc1ccc2c3c(c(=O)oc2c1)CCC3)NC1CCCCC1`, for which the max response was 1.97%. `Cc1ccc(S(=O)(=O)NCC(=O)N(CC(=O)NC(C)(C)C)Cc2cccs2)cc1`: the max response was 0.104%. To `COC(=O)CN1C(=S)N(c2ccccc2)C(=O)C1CC(=O)Nc1ccc(Cl)cc1` (stereo unspecified) belongs -2.88%; to `COCCCNC(=S)NCCNc1nc2cc(C)c(C)cc2cc1C#N`, 26%; to `COc1ccc(NC(=O)CSc2nc3ccccc3c(=O)n2C)cc1`, -4.03%. To `COc1ccc(C2C(C#N)=C(N)Oc3cc(N)ccc32)cc1OC` (stereo unspecified) belongs 11.4%.

Regarding `COc1ccc(COC(=O)c2n[nH]c3ccccc23)cc1F`, the max response is 67% (active). In the case of `O=C(COc1ccc2c(C(F)(F)F)cc(=O)oc2c1)Nc1ccc2c(c1)OCCO2`, the max response was 5.22%.

Turning to `Cc1ccc(CC2C(=O)N(c3ccc(F)cc3)C(=O)C2C)cc1` (stereo unspecified), the max response is 7.99%.

Turning to `CC(c1ccccc1)n1c(NCCCn2ccnc2)nc2c1c(=O)[nH]c(=O)n2C` (stereo unspecified), the max response was -2.03%. `COc1cccc(N(CC(=O)NC2CCCCCC2)S(=O)(=O)c2ccccc2)c1`: the max response was 1.89%. To `COc1cc2cc(C(=O)N/N=C/c3cccc(OC)c3OC)[nH]c2cc1OC` belongs 0.0255%; to `Cc1ccc(-c2csc(-c3c[nH]c4ccccc34)n2)cc1`, 52.5% (active). On to `O=C(NNS(=O)(=O)c1ccc([N+](=O)[O-])cc1)C1CCCCC1`, for which the max response is 10.1%. Turning to `CCOc1cc(C)c(S(=O)(=O)NCc2ccccn2)cc1C`, the max response is -2.56%. Consider `CN(CC(=O)Nc1ccc(N2CCOCC2)cc1)CC(=O)Nc1ccccc1[N+](=O)[O-]`, for which the max response was -1.06%. Turning to `CC(C)(C)OC(=O)N1CCC(NC(=O)c2[nH]cnc2C(=O)N[C@@H](Cc2ccccc2)C(=O)OCc2ccccc2)CC1`, the max response was -1.27%.

Regarding `Cc1ccc(CC(=O)Nc2ccc(OC(F)F)c(Cl)c2)cc1C`, the max response was -1.56%. Next, `O=C(COC(=O)c1cc2c(s1)CCCC2)NCc1ccccc1Cl`: -0.034%; `CC12CN3CCN(CC(C3)/C1=N\NC(=O)c1ccccc1N)C2`: 42.9% (active); `O=C(Nc1ccc2oc(-c3ccccc3F)nc2c1)c1ccco1`: 47.3% (active). To `Cn1nc(-c2ccccc2)c(-c2nc(-c3ccc(Cl)cc3)no2)c1Cl` belongs 7.15%; to `O=C(CNC(=O)C1COc2ccccc2O1)N/N=C/c1cc(Br)c(O)c(Br)c1` (stereo unspecified), -2.17%; to `Cc1ccc(COc2ccc(C(=O)NN)cc2)cc1`, 15.8%.

Take `O=C(CCC1CCCN(C(=O)c2ccc(F)c(F)c2)C1)N1CCN(c2ccccn2)CC1` (stereo unspecified): the max response is -2.81%.

For the compound `O=C(Nc1nc(-c2ccc3c(c2)OCO3)cs1)c1ccncc1`, the max response is 21% (active). `COc1ccc(OCC(=O)Nc2ccc(NC(=O)c3ccco3)c(C)c2)cc1`: the max response was 6.17%.

For `Cc1nonc1NC(=O)c1oc2ccccc2c1C`, the max response was 35.8% (active). Regarding `COc1ccccc1OCCNc1cc(N2CCOCC2)ccc1[N+](=O)[O-]`, the max response is 24.7% (active).

Take `O=C(c1cc(-c2cccc(O)c2)on1)N1CCc2ccccc2C1`: the max response was 7.88%. For the compound `OCCn1c(-c2ccccc2)csc1=Nc1ccccc1`, the max response was 38.9%.
